# Test results from PubChem BioAssay (NCI).
# About 83,000 compounds went through this panel and 20% of them were active in at least one assay; those are over-represented in the sample as a whole.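 Results are percent growth after 48 hours of single-concentration exposure. 100 means growth as in untreated cells, lower positive values show inhibition; negative values down to -100 show cell death.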 Values without a mark were called inactive. Activity calls are given as the source filed them. Rule for the calls: active = growth percent below 10; inactive = the rest.
# System: NCI-H226 lung
# Test: NCI-60 one-dose screen, 48 h (100 = growth as untreated, 0 = no growth, -100 = all killed)
# Settings: 10 µM unless noted
row,SMILES,growth
1,C=CCC(=O)N[C@H](/C=C/C(=O)O)Cc1ccc(-c2cc(Cl)cc(Cl)c2)cc1,86.2%
2,CCN1CCN(c2cc(C)nc(N(CCCNc3ccnc4cc(Cl)ccc34)Cc3cccs3)n2)CC1,57.6%
3,COC(=O)CCCNc1c(-c2c(O)c(O)cc3c(O)c(-c4c(C)cc5c(-c6nc7ccccn7c6NCCCC(=O)OC)c(O)c(O)cc5c4O)c(C)cc23)nc2ccccn12,64.8%
4,Cn1ncc(Cl)c1-c1cc(C(=O)N[C@H](CN)Cc2ccc(F)c(F)c2)oc1Cl,11.8%
5,O=c1[nH]c(N2CCOCC2)nc2scc(-c3ccccc3)c12,97.2%
6,Cc1cc2c(-c3nc4ccccn4c3NC3CCCCC3)c(O)c(O)cc2c(O)c1-c1c(C)cc2c(-c3nc4ccccn4c3NC3CCCCC3)c(O)c(O)cc2c1O,53.6%
7,CC(C)C1CCC(C)C(C2(C#N)C(N)=NC(N)=C2C#N)C1=O (centres undefined),100%
8,Cc1cc(N2CCCC2)nc(N(CCCNc2ccnc3cc(Cl)ccc23)Cc2ccc3c(c2)OCO3)n1,50.4%
9,[2H]C1([2H])[C@H](C)O[C@H](C)C([2H])([2H])N1c1ccc(NC(=O)c2cccc(-c3ccc(OC(F)(F)F)cc3)c2C)cn1,58.7%
10,Cc1cc2c(-c3nc4ccccn4c3NC34CC5CC(CC(C5)C3)C4)c(O)c(O)cc2c(O)c1-c1c(C)cc2c(-c3nc4ccccn4c3NC34CC5CC(CC(C5)C3)C4)c(O)c(O)cc2c1O,12.7%
11,CC[C@H](Nc1ncnc2nc[nH]c12)c1nc2cccc(F)c2c(=O)n1-c1ccccc1,93.3%
12,COC(=O)C1=C(C(=O)OC)C23C=C(C)C1C2=C(C)C1(CC1)[C@@](C)(O)C3=O (some centres undefined),-34.8% (active)
13,c1ccc2c(c1)CCN(NCCN1CCCC1)C2,88.8%
14,Cc1cc(N(CCNc2ccnc3cc(Cl)ccc23)Cc2cccs2)nc(Cl)n1,-30.2% (active)
15,COc1cc(-c2nc(C(=O)Nc3ccc(C)cc3)nn2-c2ccc(F)c(F)c2)cc(OC)c1OC,102%
16,O=C(Cn1c(=O)ccn(CCCCCCCCOc2ccc(Br)cc2)c1=O)Nc1ccc(Oc2ccc(Cl)cc2)cc1,56.6%
17,Cc1ccc(-c2cc3c(SCC(=O)Nc4cc(C(F)(F)F)ccc4Cl)nccn3n2)cc1,54%
18,CCCc1cc2cc(-n3nc(C)c4c3CC(C)(C)CC4=O)cc(NC3CCC(O)CC3)c2c(=O)[nH]1 (centres undefined),33.8%
19,COc1ccc(C(=O)c2cc(OC)c(OC)c(OC)c2)cc1/C=C/C(=O)c1ccc(F)cc1,90.4%
20,CC(C)=CCc1cc2c(cc1O)C1=C(C(=O)C3=C(C1=O)S(=O)(=O)CCN3)C(C=C(C)C)O2 (centres undefined),-54.1% (active)

row,SMILES,growth
1,CN1CCN(c2nc(NCCNc3ccnc4cc(Cl)ccc34)c3ccccc3n2)CC1,62%
2,COc1ccc(CCCc2c3[n+](cc4c(OC)c(OC)ccc24)CCc2cc4c(cc2-3)OCO4)cc1,88.4%
3,N#Cc1cc2[nH]c3ccc(OC(F)(F)F)cc3c2oc1=O,82.4%
4,CCN1CCN(CCCN(C[C@H]2Cc3ccccc3CN2)[C@H]2CCCc3cccnc32)CC1,83.7%
5,Clc1ccc2c(NCCCNCc3ccc4c(c3)OCO4)ccnc2c1,80.1%
6,Cc1cc(N2CCOCC2)nc(N(CCNc2ccnc3cc(Cl)ccc23)Cc2cccs2)n1,54.6%
7,CCN1CCN(c2cc(C)nc(N(CCCNc3ccnc4cc(Cl)ccc34)Cc3ccc4c(c3)OCO4)n2)CC1,50.7%
8,COc1cc(-c2cc(-c3ccc(Nc4ccnc5cc(Cl)ccc45)cc3)nc(N3CCOCC3)n2)cc(OC)c1OC,92.3%
9,COC(=O)C1CCc2sc3ncnc(Nc4cn[nH]c4C(=O)Nc4ccc(CN5CCN(C)CC5)cc4)c3c21 (centres undefined),14.9%
10,CO/C=C/C(=O)c1cc2cnc3c(=N)cc(NC(=O)C(C)C)c([nH]1)c23,-40.3% (active)
11,CCN1CCN(c2nc(C)cc(N(CCNc3ccnc4cc(Cl)ccc34)Cc3ccc4c(c3)OCO4)n2)CC1,75.3%
12,N#CC(C#N)=NO,94.6%
13,C=CC(=O)N(C)[C@H]1C[C@H]2OC(C)(C1OC)n1c3ccccc3c3c4c(c5c6ccccc6n2c5c31)C(=O)NC4 (some centres undefined),-60.7% (active)
14,Cc1ccc(NC(=O)NC(=O)CSc2nc3ccccc3nc2C)cc1,59.4%
15,C=CCn1c(=O)c2cnc(Nc3ccc(N4CCN(C)CC4)cc3)nc2n1-c1cccc(C(C)(C)O)n1,40%
16,Clc1ccc2c(NCCNc3nc(N4CCCC4)nc4ccccc34)ccnc2c1,-31.2% (active)
17,Clc1ccc(/C=C/c2cc(N3CCOCC3)c3cc(Cl)c(Cl)cc3n2)cc1,85.5%
18,Nc1ncnc2c1ccn2-c1cccc(NC(=O)c2ccc(N3CCOCC3)c(C(F)(F)F)c2)c1,60%
19,CC12O[C@H](C[C@@H](OC(=O)CCC(=O)O)[C@H]1O)n1c3ccccc3c3c4c(c5c6ccccc6n2c5c31)C(=O)NC4=O,9.15% (active)
